Source: PubChem BioAssay
IL-1B inflam inh – inflammasome signaling inhibition, IL-1 beta readout; THP-1 LPS/ATP IL-1B secretion, AlphaLISA, 16 h; active compounds read low; activity change, % at 57.5 µM; 360,000 compounds, 4.7% hits; in the data active = activity change below about -50%; inconclusive = mostly about -30% to -49%
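THP-1 cells pretreated 1 hr with compounds (up to 57.5 uM final), then stimulated with LPS (250 ng/mL final) plus ATP (1.25 mM final); secreted IL-1B measured by AlphaLISA after 16 hr, decreased signal indicating inhibition.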
Gal4-VP16 FLuc – Gal4-VP16 reporter inhibition counter-screen; Potency, µM (top dose mostly 53.6 µM), without a hit: top-dose activity, negative = inhibition, hits mostly inhibitors; 310,000 compounds, 3.5% hits; Drosophila S2 Gal4-VP16 UAS-luciferase, luminescence, 20 h;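 note: Gal4-VP16 expression switched on by copper sulfate through the metallothionein promoter; potency is the fitted concentration of half-maximal effect; nearly all actives have a fitted effect of over 50% in size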
RORgamma inh – inhibitors of mouse ROR gamma transcriptional activity. P51450. Drosophila S2 Gal4-RORgamma UAS-luciferase reporter, 20 h. Potency, µM (highest dose often 53.6 µM), for inactives: at the top dose activity change, negative = inhibition, hits mostly inhibitors. 310,000 compounds, 5.4% hits; note: potency is the fitted concentration of half-maximal effect; nearly all actives have a fitted effect of over 60% in size
Target sequence (P51450 whole entry, looked up, the tested form may be a part): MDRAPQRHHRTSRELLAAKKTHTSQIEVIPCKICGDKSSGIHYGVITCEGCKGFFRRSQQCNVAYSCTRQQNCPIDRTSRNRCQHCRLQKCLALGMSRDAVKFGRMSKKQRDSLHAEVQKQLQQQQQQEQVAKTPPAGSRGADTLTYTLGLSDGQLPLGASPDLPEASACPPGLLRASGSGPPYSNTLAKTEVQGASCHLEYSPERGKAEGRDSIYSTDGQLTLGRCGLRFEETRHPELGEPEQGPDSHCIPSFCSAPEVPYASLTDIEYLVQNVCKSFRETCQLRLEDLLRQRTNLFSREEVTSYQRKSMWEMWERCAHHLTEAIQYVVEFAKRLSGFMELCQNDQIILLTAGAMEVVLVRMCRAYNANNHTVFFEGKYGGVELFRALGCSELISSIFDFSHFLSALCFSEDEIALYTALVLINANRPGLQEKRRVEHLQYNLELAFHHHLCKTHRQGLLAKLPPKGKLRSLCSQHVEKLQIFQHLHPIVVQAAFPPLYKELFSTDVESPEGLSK
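Read-out: Photinus luciferase luminescence; inhibitors lower reporter signal. Insect Schneider cells with Gal4-ROR gamma fusion under metallothionein promoter, UAS reporter; 700 uM final copper sulfate induction, 20 hr, ambient temperature.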
LDHA block – LDHA (human) enzyme inhibition | activity change, % (values are at about 110 or 230 µM) | P00338 | purified LDHA, NADH/diaphorase-resazurin fluorescence; active compounds read low | 480,000 compounds, 0.15% hits; in the data active = activity change below about -30%; inconclusive = mostly about -25% to -30%;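 note: plate controls were DMSO wells for no effect and wells without enzyme for full effect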
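Resorufin fluorescence (ex540/em590), read at 0 and 20 min after diaphorase/resazurin addition, reports the NADH left after a 5 min room-temperature reaction of 2 nM human LDH5 with 0.06 mM NADH and 0.2 mM pyruvate.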
TDP1 cell noCPT – qHTS for Inhibitors of human tyrosyl-DNA phosphodiesterase 1 (TDP1): qHTS in cells in absence of CPT | DT40 Tdp1-/- hTDP1 cells, no CPT, ATP luminescence, 48 h | Potency, µM (doses to about 46.2 µM), for inactives: at the top dose activity change, negative = growth inhibition, usual class: inhibitors | 420,000 compounds, 15% hits | AID 686978, 2013; note: potency is the fitted concentration of half-maximal effect; nearly all actives have a fitted effect of over 55% in size
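Growth of hTDP1-complemented DT40 Tdp1-knockout cells is measured by ATP luminescence after at least 48 hr compound exposure at 37 °C, with DMSO substituting for the 20 nM CPT used in the parallel screen.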
TDP1 cell CPT – growth inhibition of DT40 Tdp1-/-;hTDP1 cells with camptothecin (screen for TDP1 inhibitors) | chicken DT40 Tdp1-/-;hTDP1 cells + 20 nM CPT, ATP luminescence, 48 h | Potency, µM (series often up to 46.2 µM), for the others: top-dose activity change, negative = growth inhibition, most hits filed as inhibitors | 420,000 compounds, 12% hits | AID 686979; note: potency is the fitted concentration of half-maximal effect; nearly all actives have a fitted effect of over 55% in size
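Chicken DT40 Tdp1-/- cells complemented with human TDP1, 400 cells/well, exposed to compounds plus 20 nM camptothecin for at least 48 h at 37 C; viability read as ATP content by CellTiter-Glo luminescence.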
An asterisk follows results filed as active; ! = not confirmed by another sample; [ ] = dose if it differs, or a comment. Sampled rows, rich in hits. Any-hit rate of the full collection: about 18%. Unless noted, calls come from the whole dose curve; as a rule, active = well fitted curve in the direction sought with a large enough effect; inconclusive = small, poorly fitted or top-dose-only effect, or another doubt; inactive = no such curve, though single readings can be large; an effect the other way counts as inactive or inconclusive. Unless noted, % is set by controls: 0 for no effect and ±100 for the full control effect.

For O=C(CN1C(=O)C2(SCC(=O)N2c2cccc(F)c2)c2ccccc21)NCc1ccccc1Cl (stereo unspecified) the results were LDHA block -5, TDP1 cell noCPT 21µM* and TDP1 cell CPT inconclusive.
`Cc1cccc(-c2noc(CN(C(=O)c3c(-c4ccccc4Cl)noc3C)C(C)C)n2)c1` gave IL-1B inflam inh -14, Gal4-VP16 FLuc -1%, RORgamma inh 24%, LDHA block 0, TDP1 cell noCPT 18µM* and TDP1 cell CPT 21µM*.
CCOc1ccc(NC(=O)c2cc3cc(OC)ccc3oc2=O)cc1 was read as LDHA block -5.
COc1cc(/C=N/NC(=O)c2cc(-c3ccc4c(c3)OCO4)n[nH]2)ccc1O was read as IL-1B inflam inh -154*, Gal4-VP16 FLuc inconclusive, RORgamma inh -38%, LDHA block -6, TDP1 cell noCPT inconclusive and TDP1 cell CPT inconclusive.
CC(=O)c1cc(CN2CCN(Cc3ccc(C)cc3)C(CCO)C2)cs1 (stereo unspecified) was read as IL-1B inflam inh -24, Gal4-VP16 FLuc 10%, RORgamma inh -9%, LDHA block -5, TDP1 cell noCPT inconclusive and TDP1 cell CPT -13%.
CCCCC1CC(C)(C(=O)CSc2nc3ccccc3s2)OC1=O (stereo unspecified) was read as IL-1B inflam inh 14, Gal4-VP16 FLuc inconclusive, RORgamma inh inconclusive, LDHA block -3, TDP1 cell noCPT 0.65µM* and TDP1 cell CPT -3%.
`CCOCCn1c(CN2CCN(C(=O)OCC)CC2)nc2c1c(=O)[nH]c(=O)n2C` gave LDHA block -5.
For Cc1ccc(CN2CC[C@H]3C=CCc4cccc(c43)C2)cc1 the results were IL-1B inflam inh 19, LDHA block 1, TDP1 cell noCPT 21µM* and TDP1 cell CPT inconclusive.
Screening COCCCNC(=O)C[C@H]1C[C@H](C(=O)N2CCOCC2)[C@@]2(CCC3CCCC3)c3[nH]c4cc(-c5ccco5)ccc4c3CCN2C1=O returned IL-1B inflam inh inconclusive, LDHA block -11, TDP1 cell noCPT inconclusive and TDP1 cell CPT inconclusive.
Screening CC(=O)c1ccc(SCC(=O)N(C2CCCC2)C2CCCC2)c(F)c1 returned LDHA block -4.
`Cc1cc(C)c(NC(=O)c2nc3ccccc3nc2N2CCCCC2)c(C)c1` gave LDHA block 5, TDP1 cell noCPT 26µM* and TDP1 cell CPT inconclusive.
For CCOC(=O)c1oc2cc(O)cc(O)c2c(=O)c1OCc1ccccc1 the results were IL-1B inflam inh 34, LDHA block 3, TDP1 cell noCPT 16µM* and TDP1 cell CPT 18µM*.
For COc1ccc(C(=S)N2CCN(c3ccccc3Cl)CC2)cc1OC the results were IL-1B inflam inh 0, Gal4-VP16 FLuc 4%, RORgamma inh -40%, LDHA block -6, TDP1 cell noCPT 16µM* and TDP1 cell CPT inconclusive.
Screening O=C(Cn1ncc2c3ccccc3n(Cc3ccccc3)c2c1=O)Nc1ccccc1C(F)(F)F returned LDHA block -8, TDP1 cell noCPT inconclusive and TDP1 cell CPT inconclusive.
Screening COc1ccc(-c2cccc([C@H]3[C@@H]4C=CC[C@@H](C)[C@@H]4C(=O)N3Cc3ccccc3)c2)cc1 returned IL-1B inflam inh -23, Gal4-VP16 FLuc -7%, RORgamma inh 4%, LDHA block 2, TDP1 cell noCPT 21µM* and TDP1 cell CPT 23µM*.
`CN(CC(=O)Nc1ccccc1Br)Cc1nc2ccccc2c(=O)[nH]1` gave IL-1B inflam inh -19, Gal4-VP16 FLuc -17%, RORgamma inh 28µM*, LDHA block -1, TDP1 cell noCPT inconclusive and TDP1 cell CPT inconclusive.
`CCNC(=O)CN1CCN(C(C(=O)O)c2c[nH]c3ccccc23)CC1` (stereo unspecified) gave LDHA block -2.
CN(Cc1ccc(C(=O)NC2CC2)cc1)S(=O)(=O)c1ccc2c(c1)CCCC2 was read as LDHA block -13.
For CC(C)[C@H](NC(=O)c1ccccc1Cl)C(=O)Nc1nc(-c2ccccn2)cs1 the results were IL-1B inflam inh 71, Gal4-VP16 FLuc inconclusive, RORgamma inh 7.9µM*, LDHA block 1, TDP1 cell noCPT 5.8µM* and TDP1 cell CPT 5.8µM*.
Cn1c(=O)[nH]c(=O)c2c1nc(N1CCN(Cc3ccccc3F)CC1)n2Cc1ccccc1F was read as LDHA block 7.
`Cc1ccccc1N1C(S)=C(C#N)C(=O)NC1c1cccs1` (stereo unspecified) gave IL-1B inflam inh -6, Gal4-VP16 FLuc -5%, RORgamma inh -2%, LDHA block -6, TDP1 cell noCPT inconclusive and TDP1 cell CPT inconclusive.
`C=CCNC(=O)NC(=O)CSc1nc(-c2ccccc2)c(-c2ccccc2)o1` gave LDHA block -11.
C(=C\c1cnc2ccccc2n1)/c1ccc2c(c1)OCO2 was read as LDHA block 2, TDP1 cell noCPT inconclusive and TDP1 cell CPT inconclusive.
`O=C1CN(c2ccc(Cl)cc2)C2(CCCCC2)S1` gave IL-1B inflam inh 3, Gal4-VP16 FLuc 2%, RORgamma inh inconclusive, LDHA block -1, TDP1 cell noCPT inconclusive and TDP1 cell CPT 29µM*.
`CCC1CCCCN1C(=O)CN1C(=O)N(c2c(C)cccc2C)S(=O)(=O)c2ccccc21` (stereo unspecified) gave LDHA block 1.
Screening CCc1ccc(NC(=O)CCc2c(C)nn(-c3ccc(N4CCCC4)nn3)c2C)cc1 returned LDHA block 4, TDP1 cell noCPT inconclusive and TDP1 cell CPT inconclusive.
Cc1cc(OCC(=O)Nc2cc(-c3nc4ccccc4[nH]3)ccc2C)ccc1Cl was read as LDHA block -4, TDP1 cell noCPT 7.3µM* and TDP1 cell CPT 15µM*.
For O=C(CCc1ccsc1)NC1CCSc2ccc(F)cc21 (stereo unspecified) the results were LDHA block -2.
